Source: PubChem BioAssay (National Center for Advancing Translational Sciences (NCATS))
Only some compounds are listed: those with a hit (about 21% of all), similar ones and a draw of the others.
SARS PLP yeast = qHTS of Yeast-based Assay for SARS-CoV PLP | S. cerevisiae expressing SARS-CoV PLpro, growth rescue | Potency, µM (titrated, usually from 32.9 µM), inactives show at the highest dose activity, positive = growth rescue, hits mostly activators | 330,000 compounds, 0.19% hits | AID 485353, 2010; also: potency is read from the fitted curve at half-maximal effect; 0% is about no effect; nearly all actives have a fitted effect of over 55% in size
Pf growth 48h = Primary qHTS for delayed death inhibitors of the malarial parasite plastid, 48 hour incubation; P. falciparum luciferase growth in erythrocytes, 48 h; 310,000 compounds, 5.9% hits; Potency, µM (titrated, usually from 28.7 µM), for the others: top-dose activity change, negative = inhibition, usual class: inhibitors; AID 504832, 2011; active = well fitted inhibition curve with a large enough effect; inconclusive = small, poorly fitted or top-dose-only effect, or another doubt; inactive = no such curve, though single readings can be large or run the other way; also: potency is read from the fitted curve at half-maximal effect; % is scaled to controls: 0 for no effect and ±100 for the full control effect
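Cell-based growth assay: transgenic P. falciparum expressing firefly luciferase, cultured in red cells within RPMI 1640 containing 0.5% w/v Albumax, 24 mM bicarbonate and gentamycin. A drop in luciferase activity indicates inhibition.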
CHX counter = Cycloheximide Counterscreen for Small Molecule Inhibitors of Shiga Toxin | 300,000 compounds, 12% hits | AID 2314, 2010 | cell reporter, cycloheximide protein synthesis inhibition counterscreen | max response, %; in the data active = max response mostly above about 13%, no sharp cut-off; inactive = mostly below about 14%; also: read at 38.3 µM for the half of the compounds with a filed dose; 0% is about no effect
Pf growth 96h = Primary qHTS for delayed death inhibitors of the malarial parasite plastid, 96 hour incubation; P. falciparum luciferase reporter growth, 96 h; Potency, µM (top dose mostly 28.7 µM), for the others: at the top dose activity change, negative = inhibition, usual class: inhibitors; 320,000 compounds, 6.9% hits; AID 504834, 2011; active = well fitted inhibition curve with a large enough effect; inconclusive = small, poorly fitted or top-dose-only effect, or another doubt; inactive = no such curve, though single readings can be large or run the other way; also: potency is read from the fitted curve at half-maximal effect; % is scaled to controls: 0 for no effect and ±100 for the full control effect
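Erythrocytes infected with luciferase-expressing P. falciparum were dispensed at 2% hematocrit and 0.05% parasitemia (final), then incubated with compounds 96 hours at 37 C in 5% CO2. Luminescence after detection reagent addition reported growth.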
NS1 inh = qHTS Assay for Inhibitors of Influenza NS1 Protein Function. Potency, µM (highest dose often 46.1 µM), inactives show at the top dose activity, positive = more growth. 270,000 compounds, 0.4% hits. AID 2326, 2010; also: potency is read from the fitted curve at half-maximal effect; actives are rising curves; nearly all actives have a fitted effect of over 50% in size
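Growth recovery, yeast-based: influenza A NS1 expressed in S. cerevisiae causes slow growth, and suppressors are detected by OD600. The parent strain without NS1 is used as positive control.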
Shiga inhibitor = A qHTS for Small Molecule Inhibitors of Shiga Toxin | Vero cells, Shiga toxin protein synthesis inhibition reporter | inhibition, % at 38.7 µM | 290,000 compounds, 9.2% hits | AID 2315, 2010; in the data active = inhibition mostly above about 28%, no sharp cut-off; inactive = mostly below about 43%; also: 0% is about no effect
Numbers without * were called inactive; i = inactive; ? = inconclusive; · = no result shown; [ ] = another dose, or the depositor's remark. Unless noted, calls follow the shape of the full dose curve.

SMILES	SARS PLP yeast	Pf growth 48h	CHX counter	Pf growth 96h	NS1 inh	Shiga inhibitor
OCCCNc1cc(-c2ccnc(Nc3cccc(Cl)c3)n2)ccn1	-7%	0.74µM*	23*	0.41µM*	-48%	37*
COc1ccc(CN2CNc3c(c(=O)n(C)c(=O)n3C)C2)cc1	28%	4%	-3	?	7%	16
Cc1nn(C)cc1C(C(=O)NC1CCCCC1)N(Cc1ccc(F)cc1)C(=O)c1cnccn1 (stereo not drawn)	6%	0%	-3	?	·	-18
O=C(Cc1ccc(F)cc1)Nc1cccc(-c2cn3c(n2)SCC3)c1	3%	-6%	14	-4%	·	39
COc1ccc(OCC(=O)NNC(=O)C(=O)Nc2ccc(C)cc2)cc1	0%	0%	24*	67%	?	14
COc1ccc(-n2ncc3c(NCCCN4CCOCC4)ncnc32)cc1	1%	134%	41*	-9%	-8%	83*
O=C(CSc1nnc(COc2ccccc2F)n1-c1ccccc1)NCc1ccco1	8%	?	19*	·	-7%	53*
COc1cccc(/C=C2\SC(N)=NC2=O)c1OS(=O)(=O)c1ccccc1	-5%	-11%	-8	44%	·	9
CN(C(=O)c1ccc(=O)n(Cc2ccc(Cl)cc2)c1)c1ccccc1	-2%	3%	-3	-22%	-4%	24
CCOc1ccc(CCNC(=O)Nc2cccc(OC)c2)cc1OCC	1%	?	3	1%	-10%	11
CCn1cc(C(=O)N2CCCc3ccccc32)c2cc(OC)c(OC)cc2c1=O	6%	15µM*	6	·	-14%	0
O=C(c1ccco1)N1CCN(c2ccc([N+](=O)[O-])cc2F)CC1	-3%	15%	13*	16%	-6%	40*
CCOC(=O)c1cccc(NC(=O)c2ccco2)c1	-20%	55%	41*	·	-23%	28*
CC1CCCN(C(=O)CNS(=O)(=O)c2cccs2)C1 (stereo not drawn)	4%	26%	27*	?	6%	54
CCN(CC)S(=O)(=O)c1ccc(N2CCCC2)c(NC(=O)CN2C(=O)NC3(CCCC3)C2=O)c1	-5%	?	·	?	·	·
COc1ccccc1N1C(=O)CC(N2CCN(c3ccc(Cl)cc3)CC2)C1=O (stereo not drawn)	2%	-6%	-2	0%	-23%	·
Cc1ccc(NC(=S)Nc2ccc(C(C)C)cc2)cc1S(=O)(=O)N1CCCCCC1	?	?	28*	?	?	82*
Cc1cc(=O)oc2cc(NC(=O)c3ccnn3C)ccc12	6%	88%	17*	?	-3%	26
CCOc1cc(C(=O)N2CCCN(C)CC2)cc(OCC)c1OCC	·	?	2	4%	1%	-7
CCOc1ccccc1N1Cc2ccccc2C1	0%	7.4µM*	-4	·	0%	-24
CNC(=S)Nc1ccc(Cc2ccncc2)cc1	1%	0%	4	16%	-4%	-7
COc1cccc(NC(=S)N/N=C2\CC3CCC2(C)C3(C)C)c1 (stereo not drawn)	1%	10µM*	41*	?	·	78*
O=C(N/N=C/C=C\c1cccc([N+](=O)[O-])c1)c1ccccn1	7%	33%	7	?	0%	-7
COc1ccc(NC(=O)c2ccc(NC(=O)CN(C)CC(=O)Nc3c(C)cccc3C)cc2)cc1	2%	?	5	?	-3%	2
c1ccc(-c2noc(-c3ccccc3-c3ccccc3)n2)cc1	-26%	5%	15	·	-6%	6
SMILES	SARS PLP yeast	Pf growth 48h	CHX counter	Pf growth 96h	NS1 inh	Shiga inhibitor
O=c1[nH]c(CSc2ncn[nH]2)nc2ccccc12	0%	16%	1	22%	3%	16
Cc1nc2ccc(NC(=O)c3ccc([N+](=O)[O-])cc3[N+](=O)[O-])cc2s1	-3%	?	13	?	·	27
O=[N+]([O-])c1ccc(Cl)c(NC2=NCCCCC2)c1	-11%	?	-4	9.3µM*	-5%	6
CN1CCN(CC(=O)Nc2ccc(Cl)cc2Cl)CC1	6%	15%	10	9.3µM*	3%	25
COc1cc(-c2nnc3sc(C4CCCCC4)nn23)cc(OC)c1OC	-2%	8.3µM*	-3	5.2µM*	-152%	-9
COc1ccccc1-n1c(CNc2ccc(F)cc2)nnc1SCC(=O)Nc1cc(C)on1	-13%	13µM*	-2	-30%	7%	13
Cc1nnc(N/N=C/c2ccc(-c3ccccc3F)o2)n1N	-5%	30%	25*	17%	·	150*
CCOC(=O)c1cccc(NC(=O)C2(S(=O)(=O)c3ccc(Cl)cc3)CC2)c1	15%	-14%	-1	225%	4%	-16
Cc1c(OCC(=O)N2CCC(C(=O)NCCCC(=O)O)CC2)ccc2c1oc(=O)c1ccccc12	5%	-8%	2	4%	-12%	-2
CC(=O)c1ccc(N2CCN(C(=O)c3ccco3)CC2)c(F)c1	-5%	51%	48*	·	3%	59*
Cc1ccc(Cc2nc(-c3ccccn3)no2)cc1	-4%	403%	41*	i	-3%	69*
COc1ccc(N=Cc2c(O)n(Cc3ccccc3)c(=S)[nH]c2=O)c(OC)c1	1%	33%	17*	53%	1%	29*
CCN(CC)c1ccc(C2Nc3cccc4cccc(c34)N2)cc1	2%	10µM*	25*	?	15%	24
O=C(Cn1cc([N+](=O)[O-])ccc1=O)NCc1ccc(Cl)cc1Cl	-4%	80%	33*	54%	-2%	24*
CCOc1ccc(C(=O)Nc2ccc3c(c2)OCCO3)cc1OC	-15%	122%	20*	51%	-13%	63*
Cc1ccsc1/C=N/NC(=O)C(=O)NCC(C)C	0%	167%	41*	34%	2%	76*
Cn1nc(Oc2nc(N3CCOCC3)nc(N3CCOCC3)n2)ccc1=O	-8%	·	-8	?	-4%	-8
CCOC(=O)N1CCN(C(=O)c2nn(-c3cc(OC)cc(OC)c3)c(=O)c3ccccc23)CC1	-5%	-21%	9	·	-17%	-2
Cc1ccc(CC2C(=O)N(c3cc(Cl)ccn3)C(=O)C2C)cc1 (stereo not drawn)	-1%	-7%	23*	85%	4%	43*
O=C(O)COc1ccc2ccccc2c1	·	·	-7	·	·	-4
COc1cc(OC)cc(-c2nnc(SCc3c(F)cccc3Cl)o2)c1	?	?	44*	?	-30%	81*
O=C(CNC(=O)COc1ccccc1)NCCN1CCOCC1	1%[6.58 µM]	10%	·	10%	·	·
CCN(CC)c1ccc2ccc(=O)oc2c1	-1%	-34%	12	9.3µM*	-8%	16
CCN(CC)CCN(C(=O)CCS(=O)(=O)c1ccccc1)c1nc2cc3c(cc2s1)OCO3	-3%	-2%	-1	23%	1%	-3
O=C(C[n+]1cc(-c2ccc(F)cc2)n2c1CCC2)Nc1nc(-c2ccc(F)cc2)cs1	-2%	?	-1	?	-6%	14
CC1(C)Cc2c(C#N)c(SCCC#N)nc(N3CCOCC3)c2CS1	-8%	?	-2	4.7µM*	-3%	-3
